Screens from PubChem.
Tau filament bind – qHTS Assay for Tau Filament Binding; recombinant tau filaments, thioflavin S fluorescence, 15 h; filaments grown with octadecylsulfate alongside compound; AID 596, 2007; 71,000 tested, 2% active; Potency, µM (titrated, usually from 57.1 µM); Microtubule-associated protein tau (Homo sapiens), P10636;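 also: actives lower thioflavin S fluorescence by blocking filaments or displacing dye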
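Tau 2 uM in ThS buffer dispensed; compound added; 60 uM ODS added (finals 1 uM tau, 30 uM ODS); 15 h 37 C; fluor ex450/em510.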
ALOX15 inhib – qHTS Assay for Inhibitors of 15-hLO (15-human lipoxygenase); Polyunsaturated fatty acid lipoxygenase ALOX15 (Homo sapiens), P16050; purified 15hLO-1, xylenol orange hydroperoxide absorbance; Potency, µM (highest dose often 57.1 µM), most hits filed as inhibitors; 74,000 tested, 1.4% active; AID 887, 2007; also: nearly all actives have a fitted effect of over 55% in size
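Purified human 15hLO-1 (40 nM) in 25 mM Hepes pH 7.5, 0.01% Triton X-100, preincubated 15 min RT with compound, then 50 uM arachidonic acid for 6 min. Hydroperoxide read by ferrous/xylenol orange, 30 min; 573/405 nm absorbance ratio gave progress.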
Hsp90 Hop PPI – qHTS Assay for Disrupters of an Hsp90 Co-Chaperone Interaction. 71,000 tested, 0.44% active. Potency, µM (doses to about 57 µM). AlphaScreen TPR2A-His6 binding biotin-Hsp90 C-terminal peptide. Hsp90 C-terminal peptide / TPR2A (Hop) interaction, human; active = well fitted curve in either direction with a large enough effect; inconclusive = small, poorly fitted or top-dose-only effect, or another doubt
FLuc inh – qHTS Assay for Inhibitors of Firefly Luciferase; Luciferin 4-monooxygenase (Photinus pyralis), P08659; purified firefly luciferase, luminescence, 8 min; Potency, µM (titrated, usually from 57.1 µM), hits mostly inhibitors; 72,000 tested, 2.2% active; AID 411, 2009; also: nearly all actives have a fitted effect of over 40% in size
Target sequence (P08659 whole entry, looked up): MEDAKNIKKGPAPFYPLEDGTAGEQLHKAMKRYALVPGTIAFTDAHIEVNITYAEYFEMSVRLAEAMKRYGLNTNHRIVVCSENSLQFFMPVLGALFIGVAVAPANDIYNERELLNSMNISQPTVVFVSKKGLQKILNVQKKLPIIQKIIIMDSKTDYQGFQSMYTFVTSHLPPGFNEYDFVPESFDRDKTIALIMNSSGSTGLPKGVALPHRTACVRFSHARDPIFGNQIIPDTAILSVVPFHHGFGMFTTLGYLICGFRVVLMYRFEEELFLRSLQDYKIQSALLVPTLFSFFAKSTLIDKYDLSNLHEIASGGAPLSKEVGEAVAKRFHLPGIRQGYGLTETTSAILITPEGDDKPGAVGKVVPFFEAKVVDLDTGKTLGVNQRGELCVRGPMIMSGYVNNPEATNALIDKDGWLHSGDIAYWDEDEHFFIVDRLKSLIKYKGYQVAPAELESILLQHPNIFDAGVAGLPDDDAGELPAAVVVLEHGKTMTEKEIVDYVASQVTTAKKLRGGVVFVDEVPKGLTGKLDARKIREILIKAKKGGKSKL
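Titration-based qHTS; buffer 50 mM imidazole pH 7.2, 50 mM KCl, 7 mM MgCl2, 10 uM ATP, 0.01% Tween 20, 0.05% BSA; luciferase/luciferin detector mix added after compound; 8 min, ambient; luminescence.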
ERK AVP block – qHTS Assay for Inhibitors of the ERK Signaling Pathway using a Homogeneous Screening Assay; HEK293-V1b, vasopressin-stimulated pERK AlphaScreen; Potency, µM (highest dose often 57.5 µM), usual class: inhibitors; 72,000 tested, 0.99% active; also: nearly all actives have a fitted effect of over 55% in size
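Overnight-seeded V1b-HEK293 cells in 1% FBS got compound, then vasopressin (25 nM final, 5 min, 37C), then lysis buffer. AlphaScreen detection of phospho-ERK; activity normalized to basal and full-stimulation controls.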
Bst PK mod – Pyruvate Kinase. Potency, µM. 51,000 tested, 1.2% active. purified pyruvate kinase, luminescence ATP production; ribose 5-phosphate activator present at AC10. AID 361, 2006; in the data active = potency below about 11 µM; inconclusive = mostly about 12 µM to 25 µM;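 the screen sought inhibitors and activators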
Hsp90-TPR2A inh – Confirmation Concentration-Response Assay and Counterscreen for Disrupters of an Hsp90 Co-Chaperone Interaction | 45 tested, 100% active | activity, negative = inhibition, % at 40 µM or 46 µM, hits read low | AlphaScreen TPR2A-His6 / biotin-Hsp90 peptide binding | shares compounds with Hsp90 Hop PPI | AID 632, 2007;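 active = compound lowering the Hsp90 and TPR2A binding signal, whether or not the linker counterscreen also flagged it as an artifact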
Tau ThS bind – Tau ThS binding assay. shares compounds with Tau filament bind. Potency, µM. recombinant tau filaments, Thioflavin S fluorescence displacement. 60 tested, 40% active; calls by dose curve
aSyn ThS bind – Alpha-synuclein ThS binding assay. shares compounds with Tau filament bind. recombinant alpha-synuclein fibrils, ThS fluorescence displacement. Potency, µM. 60 tested, 40% active; calls by dose curve
Abeta ThS bind – Beta amyloid ThS binding assay. shares compounds with Tau filament bind. Abeta1-42 fibrillization, thioflavin S fluorescence, overnight 37 C. Potency, µM. 60 tested, 50% active; calls by dose curve
Numbers stand for hits; - = inactive; ? = inconclusive; . = no result shown; [ ] = remark or other dose. Rows were chosen to be rich in hits. Some 6.1% of all compounds tested hit in one or more screens of this group. Unless noted, calls follow the shape of the dose curve; as a rule, active = well fitted curve in the direction sought with a large enough effect; inconclusive = small, poorly fitted or top-dose-only effect, or another doubt; inactive = no such curve, though single readings can be large; an effect the other way counts as inactive or inconclusive.

SMILES	Tau filament bind	ALOX15 inhib	Hsp90 Hop PPI	FLuc inh	ERK AVP block	Bst PK mod	Tau ThS bind	aSyn ThS bind	Abeta ThS bind	others
c1ccc(-c2n[nH]c(-c3ccccn3)n2)nc1	-	-	0.2µM	-	-	.	.	.	.	Hsp90-TPR2A inh=-98.3[alpha-screen platform artifact]
Cc1cccn2c(=O)c(C=Nc3ccccc3)c(NCc3ccco3)nc12	-	-	-	-	-	-	.	.	.
COC(=O)C1=C(C)NC(C)=C(C(=O)OC(C)C)[C@H]1c1cccc2nonc12	-	-	-	-	-	.	.	.	.
Cc1ccccc1-c1nc(NCCN2CCOCC2)c2ccccc2n1	-	-	-	-[2.29 µM]	-	.	.	.	.
N[C@H](C(=O)O)[C@@H](O)c1cnc[nH]1	-[11.4 µM]	-[11.4 µM]	-[11 µM]	-[11.4 µM]	-[11.5 µM]	.	.	.	.
Nc1ccc(Nc2ccccc2N)cc1	-	?	?	-	-	.	2.77µM	2.32µM	2.05µM
CN1[C@@H]2CC(OC(=O)[C@@H](CO)c3ccccc3)C[C@H]1[C@H]1O[C@H]12 (stereo not given in full)	-	-	-	-	-	.	.	.	.
CCOc1cc2[nH]c(=O)n(CCCCC(=O)NC3CCCCC3)c(=O)c2cc1OCC	-	-	?	-	-	-	-	-	-
CCN1C(=O)[C@H]2[C@H]3[C@H](O)[C@H](O)C/C(=N/OC[C@@H](O)COCc4ccco4)[C@H]3CC[C@@H]2C1=O	.	-[11.4 µM]	.	-[11.4 µM]	-[11.5 µM]	.	.	.	.
N=C(N)c1ccc(N=Nc2c(O)ccc3c2[nH]c2ccccc23)cc1	1µM	-[11.4 µM]	?	-[11.4 µM]	-[11.5 µM]	.	0.81µM	2.62µM	1.03µM
COc1ccccc1-c1cncnc1NCCN1CCOCC1	-	-	-	-[2.29 µM]	-	.	.	.	.
O=C(Nc1ccon1)c1ccc2c(c1)OCO2	-	-	-	-	-	-	.	.	.
CC(C)[C@@H](CC(=O)N[C@@H]1CCCC[C@H]1C(=O)N[C@H](CC(=O)N[C@@H](CCC(=O)O)CC(=O)O)Cc1c[nH]c2ccccc12)NC(=O)C[C@H](Cc1ccccc1)NC(=O)[C@@H]1CNCC[C@H]1N	-	.	-	.	.	.	.	.	.
Cc1ccccc1CS(=O)(=O)Cc1ccc(C(=O)NCc2ccccn2)o1	-	-	3.98µM	-	-	-	.	.	.	Hsp90-TPR2A inh=-91.4[alpha-screen platform artifact]
N#CC(C(=O)NCCc1ccccc1)c1nc2ccccc2nc1N1CCCCC1 (stereo not given)	-	-	?	-	-	-	?	?	?
C=C1CC[C@@H](O)C/C1=C/C=C1\CCC[C@]2(C)[C@@H]1CC[C@H]2[C@@H](C)CCCC(C)C	?	.	-	-[11.4 µM]	.	.	.	.	.
CCOC(=O)N1CCc2c(sc3c2C(=O)NC(c2ccc(-c4ccc(Cl)cc4)o2)N3)C1 (stereo not given)	0.631µM	-	-	-	-	-	-	-	-
CCCCOc1ccc(C(=O)Nc2ccc(N3CCN(C)CC3)cc2)cc1	1µM	-	-	-	-	-	?	-	-
CCc1cc(C(=O)Cc2ccc(F)cc2)c(O)cc1O	-	?	-	-	-	.	.	.	.
CCOC(=O)c1[nH]c2ccc(OC)cc2c1NC(=O)CCN1CCc2ccccc2C1	.	.	.	-	.	-	.	.	.
COc1cccc2c1C(=N)c1c(O)c3c(c(O)c1C2=O)C[C@](O)(C(C)=O)C[C@@H]3O[C@H]1C[C@H](N)[C@@H](O)[C@H](C)O1	1.26µM	-[11.4 µM]	-[11 µM]	-[11.4 µM]	-[11.5 µM]	.	1.82µM	1.95µM	0.68µM
CN(C)c1ccc(C(=C2C=CC(=[N+](C)C)C=C2)c2c(O)c(S(=O)(=O)O)cc3cc(S(=O)(=O)O)ccc23)cc1	-[11.4 µM]	-[11.4 µM]	?	3.16µM	?	.	?	-	-
CN1c2cccc3cccc(c23)N(C)C1(C)C	-	-	-	-	-	.	-	?	?
Cc1cc(NC(=O)c2cc3nc(C4CC4)cc(C(F)(F)F)n3n2)no1	-	-	-	-	-	-	?	-	?
CC(=O)OCCNc1cc(N2CCN(C)CC2)c2noc3c2c1C(=O)c1ccccc1-3	3.16µM	-	?	-	15.8µM	.	2.98µM	2.67µM	1.3µM
SMILES	Tau filament bind	ALOX15 inhib	Hsp90 Hop PPI	FLuc inh	ERK AVP block	Bst PK mod	Tau ThS bind	aSyn ThS bind	Abeta ThS bind	others
O=C(c1cccc(F)c1)N1CCC2(CC1)CCN(c1ncccn1)CC2	-	-	-	-[11.4 µM]	-	.	.	.	.
CC(C)CN=C(N)N=C(N)N	-[11.4 µM]	-[11.4 µM]	-[11 µM]	-[11.4 µM]	-[11.5 µM]	.	.	.	.
CCCC(=O)Nc1ccc(N2CCN(C(=O)CCC)CC2)cc1	-	-	-	-	-	-	.	.	.
CCOC(=O)C1CCN(S(=O)(=O)c2cccc3nonc23)CC1	-	-	-	-	-	-	-	-	-
Cc1cc(-c2ccc(N=Nc3ccc4c(S(=O)(=O)O)cc(S(=O)(=O)O)c(N)c4c3O)c(C)c2)ccc1N=Nc1ccc2c(S(=O)(=O)O)cc(S(=O)(=O)O)c(N)c2c1O	3.16µM	?	3.98µM	31.6µM	25.1µM	.	0.19µM	0.774µM	0.92µM
Nc1c(N=Nc2ccc(-c3ccc(N=Nc4cc(S(=O)(=O)O)c5ccccc5c4N)cc3)cc2)cc(S(=O)(=O)O)c2ccccc12	.	.	.	.	.	.	0.29µM	0.423µM	2.35µM
COc1ccccc1CN1CC2(CCN(C(=O)c3cnccn3)CC2)C1	-	-	-	-[11.4 µM]	-	.	.	.	.
Oc1c(CN2CCOCC2)cc(COCc2ccccc2)c2cccnc12	-	-	1.58µM	-	-	-	-	?	-	Hsp90-TPR2A inh=-99.7[alpha-screen platform artifact]
COC(=O)C1(CC(C)C)C=C2C(=C(C(C)C)C(=O)C2C)CN1 (stereo not given)	-	.	-	.	-	.	.	.	.
COc1ccc(Oc2ncc3ncc(=O)n(C4CC4)c3n2)cc1	-	-	-	-[11.4 µM]	-	.	.	.	.
Cc1cc(C(=O)Nc2ccc(N3CCOCC3)cc2)c2ccccc2n1	7.94µM	-	-	-	-	-	-	-	-
CN(C)c1ccc(NC(=S)c2ccccn2)cc1	5.01µM	-	?	0.794µM	15.8µM	.	7.11µM	8.88µM	6.24µM
CC(C)NC(=O)N1CC[C@@]2(CCCN(C(=O)c3cnccn3)C2)C1	-	-	-	-[11.4 µM]	-	.	.	.	.
